Assay outcomes from PubChem.
Sampled rows, rich in hits. Any-hit rate of the full collection: about 21%.
NS1 inh: qHTS Assay for Inhibitors of Influenza NS1 Protein Function. Potency, µM (series often up to 46.1 µM), inactives show top-dose activity, positive = more growth. 270,000 tested, 0.4% active; also: potency is read from the fitted curve at half-maximal effect; actives are rising curves; nearly all actives have a fitted effect of over 50% in size
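OD600 was taken as the measure of yeast growth restored by compound in an NS1-expressing S. cerevisiae strain. Cells had been washed out of glucose medium and diluted 1:100 into galactose -URA medium, pH 6.0.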
CHX counter: Cycloheximide Counterscreen for Small Molecule Inhibitors of Shiga Toxin; cell reporter, cycloheximide protein synthesis inhibition counterscreen; max response, %; 300,000 tested, 12% active; AID 2314, 2010; in the data active = max response mostly above about 13%, no sharp cut-off; inactive = mostly below about 14%; also: read at 38.3 µM for the half of the compounds with a filed dose; 0% is about no effect
Pf growth 48h: Primary qHTS for delayed death inhibitors of the malarial parasite plastid, 48 hour incubation; 310,000 tested, 5.9% active; P. falciparum luciferase growth in erythrocytes, 48 h; Potency, µM (highest dose often 28.7 µM), without a hit: at the highest dose activity change, negative = inhibition, actives largely listed as inhibitors; active = well fitted inhibition curve with a large enough effect; inconclusive = small, poorly fitted or top-dose-only effect, or another doubt; inactive = no such curve, though single readings can be large or run the other way; also: potency is read from the fitted curve at half-maximal effect; % is scaled to controls: 0 for no effect and ±100 for the full control effect
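In quantitative HTS format, infected erythrocytes bearing luciferase-reporter parasites were treated for a single generation at 37 C. Luminescence after adding detection reagent served as the growth measure.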
Shiga inhibitor: A qHTS for Small Molecule Inhibitors of Shiga Toxin; Vero cells, Shiga toxin protein synthesis inhibition reporter; inhibition, % at 38.7 µM; 290,000 tested, 9.2% active; in the data active = inhibition mostly above about 28%, no sharp cut-off; inactive = mostly below about 43%; also: 0% is about no effect
Pf growth 96h: Primary qHTS for delayed death inhibitors of the malarial parasite plastid, 96 hour incubation; P. falciparum luciferase reporter growth, 96 h; Potency, µM (doses to about 28.7 µM), for inactives: at the highest dose activity change, negative = inhibition, hits mostly inhibitors; 320,000 tested, 6.9% active; AID 504834, 2011; active = well fitted inhibition curve with a large enough effect; inconclusive = small, poorly fitted or top-dose-only effect, or another doubt; inactive = no such curve, though single readings can be large or run the other way; also: potency is read from the fitted curve at half-maximal effect; % is scaled to controls: 0 for no effect and ±100 for the full control effect
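P. falciparum expressing integrated firefly luciferase grown in erythrocytes (2% hematocrit, 0.05% parasitemia final) with compounds for 96 hours at 37 C, 5% CO2. Growth inhibition read as loss of luminescence after adding luciferase detection reagent.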
SARS PLpro yeast: qHTS of Yeast-based Assay for SARS-CoV PLP; Potency, µM (highest dose often 32.9 µM), for inactives: top-dose activity, positive = growth rescue, actives largely listed as activators; 330,000 tested, 0.19% active; AID 485353, 2010; S. cerevisiae expressing SARS-CoV PLpro, growth rescue; also: potency is read from the fitted curve at half-maximal effect; 0% is about no effect; nearly all actives have a fitted effect of over 55% in size
* = called active by the depositor; ! = not active in a repeat. Unless noted, calls follow the shape of the full dose curve.

COc1ccc2nc(NC(=S)N(C)C)sc2c1 was read as NS1 inh -136%, CHX counter 47*, Pf growth 48h 0%, Shiga inhibitor 68* and SARS PLpro yeast -17%.
Screening COc1ccc(CC(CC(=O)O)C(=O)Nc2ccc(OC)cc2)cc1 (stereo not given) returned NS1 inh -5%, CHX counter -3, Pf growth 48h 3%, Shiga inhibitor 1, Pf growth 96h inconclusive and SARS PLpro yeast -3%.
`CC1CN(S(=O)(=O)c2cccc(C(=O)OCC(=O)NCc3ccccc3)c2)CC(C)O1` (stereo not given) gave Pf growth 48h inconclusive, Pf growth 96h inconclusive and SARS PLpro yeast 0%.
`COc1ccc2cc(C3=CCCCC3)ncc2c1` gave Pf growth 48h 124%, Pf growth 96h 121% and SARS PLpro yeast -2%.
`CCOC(=O)c1cc2c(=O)n3cccc(C)c3nc2n(CC2CCCO2)c1=NC(C)=O` (stereo not given) gave NS1 inh 4%.
`CC(=O)c1ccc(N2CCN(S(=O)(=O)c3c(C)[nH]c(C)c3C(=O)N3CCCCC3)CC2)cc1` gave NS1 inh -18%, CHX counter 19*, Pf growth 48h inconclusive, Shiga inhibitor 17, Pf growth 96h 14% and SARS PLpro yeast 1%.
For O=C(O)CCC(=O)Nc1ccc(-n2ccc(C(F)(F)F)n2)cc1 the results were NS1 inh 1%, CHX counter 25*, Pf growth 48h 1.7µM*, Shiga inhibitor 42*, Pf growth 96h 58% and SARS PLpro yeast -1%.
Cc1cccc(N2CCN(c3ccc4cc(S(=O)(=O)N5CCCCC5)ccc4n3)CC2C)c1 (stereo not given) was read as NS1 inh 4%, CHX counter -6, Pf growth 48h inconclusive, Shiga inhibitor -8, Pf growth 96h 10µM* and SARS PLpro yeast 12%.
For CCN(CC)S(=O)(=O)c1ccc(/C=C/C(=O)NC2CCCCC2)cc1 the results were NS1 inh -3%, CHX counter 6, Pf growth 48h inconclusive, Shiga inhibitor -8, Pf growth 96h 4.7µM* and SARS PLpro yeast 1%.
For CCN1CCN(C(=O)c2ccccc2N(Cc2ccccc2)S(=O)(=O)c2ccc(C)cc2)CC1 the results were NS1 inh -1%, CHX counter -4, Shiga inhibitor -16, Pf growth 96h 15µM* and SARS PLpro yeast -3%.
CSc1ncc(C(C)=O)c(C)n1 was read as CHX counter -1, Pf growth 48h -6%, Shiga inhibitor 7, Pf growth 96h 37% and SARS PLpro yeast 0%.
Screening Cc1nc(CN2CCN(C(=O)c3ccc(Br)cc3)CC2)cs1 returned NS1 inh 8%, CHX counter -1, Pf growth 48h 8%, Shiga inhibitor -14 and SARS PLpro yeast 2%.
CCc1ccc(NC(=O)C[n+]2cc(-c3ccc(C)cc3)n3c2CCC3)cc1 was read as NS1 inh -2%, CHX counter -1, Pf growth 48h 2.9µM*, Shiga inhibitor 14, Pf growth 96h 1.5µM* and SARS PLpro yeast -1%.
Screening CCn1c(SCC(=O)c2ccc(O)c(O)c2)nnc1-c1ccc(C)cc1 returned NS1 inh 10%, CHX counter 0, Pf growth 48h inconclusive, Shiga inhibitor -6, Pf growth 96h -28% and SARS PLpro yeast -2%.
CCC(=O)N1N=C(c2ccc(NS(C)(=O)=O)cc2)CC1c1ccc(N(C)C)cc1 (stereo not given) was read as CHX counter 30*, Pf growth 48h 124%, Shiga inhibitor 72*, Pf growth 96h 4% and SARS PLpro yeast 3%.
For COC(=O)c1cc2ccsc2n1Cc1cc(=O)n2ccccc2n1 the results were NS1 inh -31%, CHX counter 28*, Pf growth 48h inconclusive, Shiga inhibitor 74*, Pf growth 96h 48% and SARS PLpro yeast 5%.
Oc1ccc2ccccc2c1/C=N/c1nccs1 was read as NS1 inh -7%, CHX counter 4, Pf growth 48h inconclusive, Shiga inhibitor -6 and SARS PLpro yeast -1%.
Screening Fc1ccc(-c2nnc(-c3ccc(Cl)cc3Cl)o2)cc1 returned NS1 inh 2%, CHX counter 22*, Pf growth 48h 172%, Shiga inhibitor 43*, Pf growth 96h 19% and SARS PLpro yeast 1%.
`Cc1cc(-n2c(C)cc(C(=O)CSc3nnnn3-c3ccc(Cl)cc3)c2C)no1` gave NS1 inh -6%, CHX counter -1, Pf growth 48h 12µM*, Shiga inhibitor -1, Pf growth 96h 12µM* and SARS PLpro yeast -18%.
CCc1ccc(OCC(=O)NCCOc2ccccc2)cc1 was read as NS1 inh -94%, CHX counter 27*, Shiga inhibitor 66, Pf growth 96h 6% and SARS PLpro yeast 1%.
CCOC(=O)N1CCN(C(=O)CSc2nnc3[nH]c(=O)c(C)c(C)n23)CC1 was read as Pf growth 48h 9.3µM* and Pf growth 96h inconclusive.
Screening Cc1ccc(S(=O)(=O)Nc2c(NC3CCCCC3)c3ccccc3oc2=O)c(C)c1 returned NS1 inh 10%, CHX counter -1, Pf growth 48h -29%, Shiga inhibitor 9, Pf growth 96h inconclusive and SARS PLpro yeast -6%.
`Cc1ccc(N=C(c2cccs2)N2CCOCC2)cc1` gave NS1 inh 1%, CHX counter 15*, Pf growth 48h 43%, Shiga inhibitor 59* and SARS PLpro yeast -1%.
Screening CCN(c1ccccc1)S(=O)(=O)c1ccc(C(=O)Nc2nnc(COC)o2)cc1 returned NS1 inh -15%, CHX counter -7, Pf growth 48h inconclusive, Shiga inhibitor -39, Pf growth 96h inconclusive and SARS PLpro yeast -4%.
`COc1ccc(C2CC(C)(c3ccc(OC)cc3OC)Nc3ccccc3N2)c(OC)c1` (stereo not given) gave NS1 inh -5%, CHX counter 30*, Pf growth 48h 131%, Shiga inhibitor 63*, Pf growth 96h 0% and SARS PLpro yeast -2%.
Screening Nc1nc(Cl)cc(-c2ccccc2)n1 returned NS1 inh 3%, CHX counter 1, Pf growth 48h 0%, Shiga inhibitor -3, Pf growth 96h -1% and SARS PLpro yeast 0%.
